The text below walks through data of PubChem BioAssay (NCI).

About 83,000 compounds went through this panel and 20% of them were active in at least one assay; those are over-represented in the sample as a whole.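 For each line, cells grew in 96-well plates with the test compound present at a single concentration for 48 hours.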 Unmarked numbers belong to inactive results. Active and inactive are the calls of the source. Rule for the calls: active = growth percent below 10; inactive = the rest.

Some test systems named below: NCI-H23 lung; NCI-H226 lung; NCI-H322M lung; HOP-62 NSCLC; NCI-H460 lung; HOP-92 NSCLC; NCI-H522 lung; A549/ATCC NSCLC; 786-0 renal; COLO 205 colon.
Assay in all cases: NCI-60 one-dose screen, 48 h (100 = growth as untreated, 0 = no growth, -100 = all killed)
Common to all, as to settings: 10 µM unless noted

As to `Cn1cc(-c2csc(-c3ccc(Cl)cc3)n2)c2cccnc21`, the growth in the test with NCI-H23 lung is -49.3% [100 µM] (active); in the test with NCI-H226 lung, -14.3% [100 µM] (active); with NCI-H322M lung it was -8.35% [100 µM] (active); in the test on HOP-62 NSCLC, -53.7% [100 µM] (active); in the test on NCI-H460 lung, -16.4% [100 µM] (active); in the test with HOP-92 NSCLC, -69.2% [100 µM] (active). Also, the growth in the test on NCI-H522 lung is 9.55% [100 µM] (active); in the test with A549/ATCC NSCLC it was 9.96% [100 µM] (active); with 786-0 renal, -61.4% [100 µM] (active); in the test on COLO 205 colon, -65.8% [100 µM] (active).
Take `COc1cc(C(=O)n2nc(N3CCN(C)CC3)c3cc(N)ccc32)cc(OC)c1OC`: the growth in the test on NCI-H23 lung was 38.3%; in the test on NCI-H226 lung, 47.6%; with NCI-H322M lung, 58.6%; in the test on HOP-62 NSCLC, 32.5%; in the test with NCI-H460 lung, 38.8%; in the test on HOP-92 NSCLC, 43%. Besides, the growth with NCI-H522 lung was -7.31% (active); in the test with A549/ATCC NSCLC, 65.3%; in the test with 786-0 renal, 24.7%; in the test on COLO 205 colon it was 107%.
As to `CC(=O)N1N=C(c2ccc(Nc3nc(Nc4ccc(Cl)cc4)nc(Nc4ccc(Cl)cc4)n3)cc2)CC1c1ccco1` (stereo not given), the growth with NCI-H23 lung was 85.4%; with NCI-H226 lung, 100%; with NCI-H322M lung it was 103%; with HOP-62 NSCLC it was 91.9%; in the test with NCI-H460 lung it was 96.9%; in the test with HOP-92 NSCLC, 99.9%. The growth in the test on NCI-H522 lung is 68.4%; with A549/ATCC NSCLC it was 72.1%; with 786-0 renal it was 86.7%; with COLO 205 colon, 109%.
On to `O=C(CCC(=O)N/N=C/c1ccccc1O)N/N=C/c1ccccc1O`, for which the growth in the test on NCI-H23 lung was 61.2%; in the test on NCI-H226 lung it was 61.8%; in the test with NCI-H322M lung, 29.3%; with HOP-62 NSCLC, 36.2%; in the test with NCI-H460 lung, 44.4%; with HOP-92 NSCLC it was 57.1%. Further, the growth in the test with NCI-H522 lung is 51.8%; in the test with A549/ATCC NSCLC, 62.6%; with 786-0 renal, 69.7%; in the test on COLO 205 colon it was 35.4%.
As for `O=C(Nc1cc(Cl)ccc1O)c1ccc(Nc2ccnc(C(F)(F)F)c2)cc1`, the growth is 9.34% (active) in the test with NCI-H23 lung; 52.1% in the test with NCI-H226 lung; 61.7% in the test on NCI-H322M lung; 46.3% in the test on HOP-62 NSCLC; 7.25% (active) in the test on NCI-H460 lung; 86% with HOP-92 NSCLC. Moreover, the growth in the test on NCI-H522 lung is 23.7%; in the test with A549/ATCC NSCLC, 36.5%; in the test with 786-0 renal it was 49%; with COLO 205 colon, 87.9%.
For the compound `O=C(Nc1nc2ccc(F)cc2s1)c1cccnc1Nc1ccc(Cl)cc1`, the growth in the test on NCI-H23 lung is 9.97% (active); with NCI-H226 lung it was 44.1%; in the test on NCI-H322M lung, 30.9%; with HOP-62 NSCLC, 75.6%; in the test with NCI-H460 lung, 9.26% (active); in the test with HOP-92 NSCLC it was 0.414% (active). In addition, the growth is 21.1% with NCI-H522 lung, 31% with A549/ATCC NSCLC, 56.2% in the test with 786-0 renal and 49.8% with COLO 205 colon.
On to `COc1ccc2[nH]cc(-c3nc(-c4cn(C)c5c(Cl)nccc45)cs3)c2c1`, for which the growth is 58.3% in the test on NCI-H23 lung; 40.8% in the test with NCI-H226 lung; 75.5% with NCI-H322M lung; 56.6% with HOP-62 NSCLC; 6.1% (active) in the test on NCI-H460 lung; 78.8% with HOP-92 NSCLC. Further, the growth in the test with NCI-H522 lung was 13.9%; in the test with A549/ATCC NSCLC, 33.8%; in the test with 786-0 renal it was 16.2%; with COLO 205 colon it was 32.9%.
Take `CN(C)CC(=O)Nc1ccc2ncnc(Nc3ccc(Oc4cccc(C(F)(F)F)c4)c(Cl)c3)c2c1`: the growth was 75.9% in the test on NCI-H23 lung; 80.7% in the test with NCI-H226 lung; 45.3% with NCI-H322M lung; 76.5% in the test with HOP-62 NSCLC; 8.52% (active) in the test on NCI-H460 lung; 37.9% in the test with HOP-92 NSCLC. Also, the growth in the test on NCI-H522 lung is 67.7%; in the test with A549/ATCC NSCLC, 47.5%; with 786-0 renal, 59.4%; in the test with COLO 205 colon, 35.9%.
Regarding `O=C1Nc2ccccc2/C1=C\c1nc(-c2ccccc2)n2ccccc12`, the growth in the test with NCI-H23 lung was 85%; in the test with NCI-H226 lung, 91%; in the test on NCI-H322M lung, 92%; in the test with HOP-62 NSCLC it was 92.9%; with NCI-H460 lung, 94.4%; in the test with HOP-92 NSCLC it was 121%. The growth with NCI-H522 lung was 77.7%; in the test on A549/ATCC NSCLC, 92.7%; in the test on 786-0 renal, 99.4%; with COLO 205 colon, 110%.
Regarding `CCOC(=O)Cn1c(O)c(N=Nc2ccc(S(N)(=O)=O)cc2)c2cc(Br)ccc21`, the growth is 77.1% in the test on NCI-H23 lung; 85.9% in the test on NCI-H226 lung; 77.7% in the test on NCI-H322M lung; 65% in the test with HOP-62 NSCLC; 44.1% with NCI-H460 lung; 96.4% with HOP-92 NSCLC. Also, the growth in the test on NCI-H522 lung is 70.8%; with A549/ATCC NSCLC it was 30.7%; in the test with 786-0 renal, 99.2%; in the test on COLO 205 colon, 58%.
`COc1cc(N2C(=O)[C@H](O)C2c2ccc(SC)cc2)cc(OC)c1OC` (stereo not given in full): the growth is 23% with NCI-H23 lung; 68.6% in the test on NCI-H226 lung; 37.1% with NCI-H322M lung; 21.6% with HOP-62 NSCLC; 5.6% (active) in the test with NCI-H460 lung; 26.1% with HOP-92 NSCLC. The growth is -19.8% (active) in the test on NCI-H522 lung, 17% in the test on A549/ATCC NSCLC, 11.3% in the test with 786-0 renal and -53.3% (active) with COLO 205 colon.
In the case of `CCN1C(=O)N(CC)C2C1NN=c1s/c(=C\c3ccc(Cl)cc3Cl)c(=O)n12` (stereo not given), the growth with NCI-H23 lung is 28.4%; in the test with NCI-H226 lung it was 48.8%; in the test on NCI-H322M lung, 42.4%; in the test on HOP-62 NSCLC, 33.5%; with NCI-H460 lung, 5.72% (active); in the test on HOP-92 NSCLC, 50.8%. Moreover, the growth in the test with NCI-H522 lung was -8.78% (active); in the test on A549/ATCC NSCLC, 14.6%; in the test on 786-0 renal, 20.6%; with COLO 205 colon, -7.91% (active).
